High-throughput results (PubChem)
tim10-1 inh: tim10-1 yeast growth inhibition; S. cerevisiae tim10-1 ts strain growth, BacTiter-Glo, 24 h; inhibition, % at 20 µM; hit rate 2.2% among 330,000;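 active means inhibition of at least 40%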;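 further: mutant grown at 25 °C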
SUMO Mot1 rescue: inhibitors of SUMOylation pathway: yeast Mot1-301 growth rescue | AID 2716 | growth rescue, % at 18.8 µM | S. cerevisiae Mot1-301 growth rescue, ATP luminescence, 38.5C; percent above DMSO median, 100 means doubled | hit rate 1% among 320,000;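 active means every valid replicate shows activation above 250% relative to neutral control wells; inactive means the rest, any valid replicate at or below 250%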
TIM10 inh: inhibits growth of TIM10 yeast strain; hit rate 1.4% among 330,000; S. cerevisiae TIM10 strain growth, BacTiter-Glo luminescence, 24 h; inhibition, % at 10 µM;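 active means inhibition of 40% or more at the single tested concentration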;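 further: wild-type TIM10 isogenic control strain grown at permissive 25 °C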
tim23-1 inh: growth inhibitors of tim23-1 mutant yeast | S. cerevisiae tim23-1 growth, BacTiter-Glo luminescence, 24 h | inhibition, % at 20 µM | hit rate 1.3% among 330,000;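 active means growth inhibition of the mutant yeast at or above 50%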;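 further: temperature-sensitive mutant grown at 25 °C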
PfHsp90 yeast 2: inhibits growth of yeast expressing Plasmodium falciparum Hsp90; inhibition, % at 9.4 µM; AID 504621; hit rate 0.32% among 310,000; S. cerevisiae expressing PfHsp90, BacTiter-Glo ATP, 48 h; yeast lacking PDR1 and PDR3 efflux regulators;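 active means every replicate shows inhibition above about 80%, whatever the replicate mean, limit read from the data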
Of the large screens only hits and unclear results are named; the others gave an inactive call. Shown are actives, neighbours in structure and some others; about 4.4% of the full set was active somewhere.

CC(=O)N(C)c1ccc(OCC(O)Cn2c3ccc(Cl)cc3c3cc(Cl)ccc32)cc1 (centres undefined)	PfHsp90 yeast 2 98
COC(=O)c1ccc(-c2cc(CC3(C(=O)OC)CCN(C(=O)OC(C)(C)C)CC3)on2)cc1	none
CCC(=O)Nc1cccc(NC(=S)NC(=O)c2cccc(C)c2)c1	none
Nc1cc(S(=O)(=O)C(F)(F)F)ccc1C(=O)O	none
CN(C)/C=C/C(=O)c1ccc(Oc2ccccc2)cc1	PfHsp90 yeast 2 101
O=S(=O)(NC1CC2CCC1C2)c1ccc(Br)s1 (centres undefined)	SUMO Mot1 rescue 450
Cc1ccc(C)c(CSc2nnc(CCN)o2)c1	none (no result: PfHsp90 yeast 2)
COc1ccc(C(=O)O)cc1S(=O)(=O)Nc1cc(Cl)ccc1N1CCOCC1	none (no result: SUMO Mot1 rescue)
Cn1cc([N+](=O)[O-])c(C(=O)Nc2ccc(-c3nc4ccccc4o3)cc2)n1	SUMO Mot1 rescue active
O=C1CCCC2=C1C(c1ccc(O)c(Br)c1)C1=C(CCCC1=O)N2c1ccccc1	SUMO Mot1 rescue active
Cc1cc(C)cc(N2C(=O)C=CC2=O)c1	PfHsp90 yeast 2 108 (no result: tim10-1 inh, SUMO Mot1 rescue, TIM10 inh, tim23-1 inh)
O=S(=O)(NC1CC2CCC1C2)c1ccc(Br)cc1 (centres undefined)	PfHsp90 yeast 2 108
COc1ccc(CNC(=O)CN(C)Cc2ccc(C(C)(C)C)cc2)cc1	none
COc1ccc(Cl)cc1NC(=S)N1CCN(C(=O)c2ccco2)CC1	SUMO Mot1 rescue 357
COCCN(C(=O)COC(=O)CSc1ccccc1)c1c(N)n(Cc2ccccc2)c(=O)[nH]c1=O	SUMO Mot1 rescue 356
O=C(Nc1nnc(-c2ccc3c(c2)CCCC3)o1)c1ccc(Cl)cc1Cl	PfHsp90 yeast 2 105
Cc1c(N2C(=O)/C(=C/c3ccc(N(C)C)cc3)N(C)C2=S)c(=O)n(-c2ccccc2)n1C	none (no result: tim10-1 inh, SUMO Mot1 rescue, TIM10 inh, tim23-1 inh)
CCOC(=O)/C(=C/c1ccc(N2CCC(c3ccccc3)=N2)cc1)C(C)=O	PfHsp90 yeast 2 106 (no result: tim10-1 inh, SUMO Mot1 rescue, TIM10 inh, tim23-1 inh)
O=C(NC(=S)N1CCCC(C(F)(F)F)C1)c1ccc(F)cc1 (centres undefined)	none
O=P(c1ccccc1)(c1ccccc1)c1ccc(O)cc1	SUMO Mot1 rescue 349
CC(C)c1onc(C(=O)NCc2ccc(F)cc2)c1[N+](=O)[O-]	SUMO Mot1 rescue 286
Cc1cccc(NC(=O)NNC(=O)c2ccccn2)c1	none
C=CCN(C(=O)c1oc2c(Cl)cc(C)cc2c1C)C1CCS(=O)(=O)C1 (centres undefined)	none
CC(=O)N(C)c1ccc(OCC(O)Cn2c(C)nc3ccccc32)cc1 (centres undefined)	none (no result: PfHsp90 yeast 2)
CC(=O)OC[C@]12CC[C@H]3[C@@](C)(CC[C@H]4C(C)(C)CCC[C@]34C)[C@@H]1C[C@H](C1=CC(=O)O[C@H]1OC(C)=O)O2	SUMO Mot1 rescue 910 (no result: PfHsp90 yeast 2)
c1ccc(-c2ccc(C(c3ccccc3)n3ccnc3)cc2)cc1 (centres undefined)	PfHsp90 yeast 2 105 (no result: tim10-1 inh, TIM10 inh, tim23-1 inh)
CC1CN(CC(O)COc2ccc(C(C)C)cc2)CC(C)O1 (centres undefined)	SUMO Mot1 rescue 326
COc1ccc(NC(=O)c2cnc(SC)nc2)cc1	none
O=C(NC(=S)Nc1ccccc1N1CCOCC1)c1ccc([N+](=O)[O-])cc1	none
O=C1Nc2ccccc2C1=Nc1cccc(Cl)c1	none
O=C(Nc1cccc(-c2cccc(F)c2)c1)C1CCN(CC2CCOC2)CC1 (centres undefined)	SUMO Mot1 rescue 270
CC(C#N)(Nc1ccc(Cl)cc1)c1cccnc1 (centres undefined)	SUMO Mot1 rescue 306
O=C1COc2ccc(S(=O)(=O)Nc3ccc(F)cc3)cc2N1	none (no result: SUMO Mot1 rescue)
COc1ccccc1C(=O)N/N=C/c1ccc2c(c1)OCO2	SUMO Mot1 rescue 301
O=C(CCCC(=O)c1ccccc1)Nc1ccc(O)cc1	none
O=C(N/C(=C\c1cccs1)C(=O)N1CCCCCC1)c1ccccc1	SUMO Mot1 rescue 312
COc1cc(/C=C(\C#N)c2nc3ccccc3[nH]2)cc(Br)c1OCc1ccc(F)cc1	none
CN(C)/N=C/c1ccc(/C=N/NC(N)=S)o1	SUMO Mot1 rescue 422
COC(=O)c1ccccc1S(=O)(=O)NNC(=O)C12CC3CC(CC(C3)C1)C2	none
CCOC(=O)CNC(=O)Cn1cnc2c(cnn2-c2ccc(C)cc2)c1=O	none
Cc1ccc(O)c(NC(=S)NC(=O)c2ccc(-c3ccc(Cl)cc3)o2)c1	PfHsp90 yeast 2 122
CN(C)/C=C/C(=O)c1ccc2noc(-c3ccccc3)c2c1	PfHsp90 yeast 2 106
CCCC[C@@H]1CNC(=S)N1CC1CCCCC1	none
CC[C@]12CCCN3CCc4c(n(c5ccccc45)C(=O)C1)[C@@H]32	none
COc1cccc(/C=C2/CCC(CN(C)C)C2=O)c1 (centres undefined)	PfHsp90 yeast 2 146 (no result: tim10-1 inh, SUMO Mot1 rescue, TIM10 inh, tim23-1 inh)
CSCc1ccc(C(=O)OCc2nc3ccccc3s2)o1	none
NCCOc1ccccc1-c1ccccc1	none
Cc1nn(-c2ccccc2)c(N)c1C(c1ccc(C(C)C)cc1)c1c(C)nn(-c2ccccc2)c1N	SUMO Mot1 rescue 409
CC1CCCN(C(=O)CN(c2ccccc2)S(=O)(=O)c2ccc(F)cc2)C1 (centres undefined)	none
COc1ccc(-c2noc(N3CCCC(C(=O)Nc4ccc(F)cc4F)C3)n2)cc1 (centres undefined)	none
O=C(COC(=O)c1c(F)cccc1F)Nc1ccc(N2CCCCC2)cc1	none
CNC(=S)Nc1cccc(-c2cnc3ccccc3n2)c1	none
N#C/C(=C/c1ccc(O)cc1)C(=O)NCc1ccc(Cl)cc1	PfHsp90 yeast 2 103
CCC(C)c1ccc(O)c(NC(=O)c2cccnc2)c1 (centres undefined)	SUMO Mot1 rescue 390
CC(C)(C)c1ccc(C(=O)NNC(=O)CCc2ccccc2)cc1	none (no result: PfHsp90 yeast 2)
O=C(Nc1cccc(F)c1)C1CCCN(C(=O)c2ccc(Cl)cc2)C1 (centres undefined)	none
O=C(c1ccc(COc2ccc3ccccc3c2)o1)N1N=C(C(F)F)CC1(O)C(F)F (centres undefined)	none
Cc1cc(C)c(NC(=O)COC(=O)C2=COCCO2)c(Cl)c1	none
O=C(C(=O)c1ccc(O)cc1)c1ccccc1	SUMO Mot1 rescue 356
O=C1CN(C(=O)COC(=O)c2ccco2)c2ccccc2N1	none
[N-]=[N+]=CC(=O)C(O)(c1ccccc1)C(Cl)c1ccccc1 (centres undefined)	SUMO Mot1 rescue 301 (no result: PfHsp90 yeast 2)
COc1ccc(Nc2cnn(-c3nc4ccccc4s3)c(=O)c2Cl)cc1	PfHsp90 yeast 2 96 (no result: tim10-1 inh, TIM10 inh, tim23-1 inh)
COc1ccc(/C=C(\NC(=O)c2ccccc2)C(=O)NC2CCS(=O)(=O)C2)cc1 (centres undefined)	SUMO Mot1 rescue 269
CC1(C)C(=O)Nc2ccccc2N1C(=O)CN1C(=O)NC(CCc2ccccc2)C1=O (centres undefined)	SUMO Mot1 rescue 345
O=C(c1ccncc1)N1CCN(C2CCC(c3ccccc3)CC2)CC1 (centres undefined)	SUMO Mot1 rescue 305
CCOc1ccc(C(=O)C(CN2CCOCC2)c2ccccc2)cc1 (centres undefined)	SUMO Mot1 rescue 287 (no result: tim10-1 inh, TIM10 inh, tim23-1 inh)
O=C(Cn1cncn1)c1ccccc1Br	SUMO Mot1 rescue 357
